According to PubChem BioAssay (EPA / NIEHS):
The source made the active and inactive calls. How the source made its calls: active means hit-call score of the fitted dose curve at least 0.9, where 1 is the maximum; inactive means score below 0.9.

Assays:
[1] = BSK_hDFCGF_SRB: Viability Assessment in the BioMAP Diversity Plus: hDFCGF Assay (AID 2283061); settings: primary human foreskin fibroblasts;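 further: cells exposed to compound for 24 h before the read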
Outline: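 Readout is SRB absorbance at 560 nm, reflecting total protein in parallel cultures of human foreskin fibroblasts harvested 24 h after chemical dosing. Activity was fitted bidirectionally relative to DMSO.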

[2] = read-out: TIMP metallopeptidase inhibitor 1 (TIMP1), TIMP1 (gene 7076); experiment: BSK_hDFCGF_TIMP1: BioMAP Diversity Plus: hDFCGF Assay for TIMP metallopeptidase inhibitor 1 (TIMP1) Biomarker Activity (AID 2283062); settings: primary human foreskin fibroblasts; actives raise or lower the signal
Outline: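 Human skin fibroblasts (primary), hDFCGF system; compound exposure 24 h; TIMP-1 by ELISA; bidirectional fit vs DMSO negative control; overt cytotoxicity by SRB in parallel wells.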

[3] = read-out: Monokine induced gamma interferon (MIG), CXCL9 (gene 4283); experiment: BSK_hDFCGF_MIG: BioMAP Diversity Plus: hDFCGF Assay for Monokine induced gamma interferon (MIG) Biomarker Activity (AID 2283063); settings: primary human foreskin fibroblasts; actives raise or lower the signal
Outline: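 Chemicals were added to primary human foreskin fibroblast cultures, which were sampled 24 h later. MIG levels were then quantified by ELISA and responses fitted in both directions relative to DMSO.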

[4] = read-out: Matrix Metallopeptidase 1 (MMP1), MMP1 (gene 4312); experiment: BSK_hDFCGF_MMP1: BioMAP Diversity Plus: hDFCGF Assay for Matrix Metallopeptidase 1 (MMP1) Biomarker Activity (AID 2283064); settings: primary human foreskin fibroblasts; actives raise or lower the signal
Outline: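 MMP1 levels quantified by ELISA 24 h after dosing human dermal fibroblast cultures, with parallel SRB total-protein staining for overt cytotoxicity. Data fitted in both directions against DMSO baseline.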

[5] = read-out: Vascular cell adhesion molecule 1 (VCAM1), VCAM1 (gene 7412); experiment: BSK_hDFCGF_VCAM1: BioMAP Diversity Plus: hDFCGF Assay for Vascular cell adhesion molecule 1 (VCAM1) Biomarker Activity (AID 2283065); settings: primary human foreskin fibroblasts; actives raise or lower the signal
Outline: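 Human foreskin fibroblast primary cells, chemical exposure 24 h; VCAM-1 by ELISA; bidirectional fit, DMSO = negative control/baseline.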

[6] = read-out: Intercellular Adhesion Molecule 1 (ICAM1), ICAM1 (gene 3383); experiment: BSK_KF3CT_ICAM1: BioMAP Diversity Plus: KF3CT Assay for Intercellular Adhesion Molecule 1 (ICAM1) Biomarker Activity (AID 2283067); settings: primary human keratinocytes with fibroblasts; actives raise or lower the signal
Outline: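 ICAM-1 levels are measured by ELISA 24 h after dosing a primary human co-culture of keratinocytes and foreskin fibroblasts. Activity in either direction is fitted relative to DMSO vehicle.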

[7] = read-out: Interferon-gamma inducible Protein 10 (IP10), CXCL10 (gene 3627); experiment: BSK_KF3CT_IP10: BioMAP Diversity Plus: KF3CT Assay for Interferon-gamma inducible Protein 10 (IP10) Biomarker Activity (AID 2283068); settings: primary human keratinocytes with fibroblasts; actives raise or lower the signal
Outline: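 Signal is secreted/surface IP-10 by ELISA in a human primary skin co-culture of keratinocytes and foreskin fibroblasts, taken 24 h post-dosing; DMSO served as negative control.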

[8] = BSK_KF3CT_SRB: Viability Assessment in the BioMAP Diversity Plus: KF3CT Assay (AID 2283069); settings: primary human keratinocytes with fibroblasts;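 further: read 24 h after compound addition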
Outline: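 Cytotoxicity was gauged by SRB staining (0.1% SRB, 10% TCA fixation, 560 nm) of parallel cultures at 24 h. The cells were primary human skin keratinocytes co-cultured with fibroblasts, and activity was fitted in both directions against DMSO.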

[9] = read-out: Interleukin-1 alpha (IL1a), IL1A (gene 3552); experiment: BSK_KF3CT_IL1a: BioMAP Diversity Plus: KF3CT Assay for Interleukin-1 alpha (IL1a) Biomarker Activity (AID 2283070); settings: primary human keratinocytes with fibroblasts; actives raise or lower the signal
Outline: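 IL-1a was detected by ELISA 24 h after chemical treatment of a co-culture of human skin keratinocytes and foreskin fibroblasts. Gain or loss of signal was fitted against the DMSO baseline.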

[10] = read-out: TIMP metallopeptidase inhibitor 2 (TIMP2), TIMP2 (gene 7077); experiment: BSK_KF3CT_TIMP2: BioMAP Diversity Plus: KF3CT Assay for TIMP metallopeptidase inhibitor 2 (TIMP2) Biomarker Activity (AID 2283071); settings: primary human keratinocytes with fibroblasts; actives raise or lower the signal
Outline: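 TIMP-2 measured by ELISA at 24 h in human keratinocyte/fibroblast primary co-cultures exposed to chemicals. Both increases and decreases were fitted against DMSO. Parallel cultures were stained with SRB for total protein as an overt-cytotoxicity check.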

[11] = read-out: Transforming growth factor beta 1 (TGFb1), TGFB1 (gene 7040); experiment: BSK_KF3CT_TGFb1: BioMAP Diversity Plus: KF3CT Assay for Transforming growth factor beta 1 (TGFb1) Biomarker Activity (AID 2283072); settings: primary human keratinocytes with fibroblasts; actives raise or lower the signal
Outline: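 ELISA quantifies TGF-b1 at 24 h post-dose in a primary human skin co-culture of keratinocytes and fibroblasts, with gain or loss judged against DMSO. Parallel SRB total-protein staining flags overt cytotoxicity.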

[12] = read-out: C-C motif chemokine 2 (Homo sapiens) (UniProt P13500); experiment: BSK_KF3CT_MCP1: BioMAP Diversity Plus: KF3CT Assay for Monocyte Chemoattractant Protein 1 (MCP1/CCL2) Biomarker Activity (AID 2283073); settings: primary human keratinocytes with fibroblasts; actives raise or lower the signal
Outline: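 ELISA readout of MCP-1 after 24 h chemical dosing of a human skin primary co-culture of keratinocytes and foreskin fibroblasts. Activity was fitted in both directions against DMSO.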

[13] = read-out: Matrix Metallopeptidase 9 (MMP9), MMP9 (gene 4318); experiment: BSK_KF3CT_MMP9: BioMAP Diversity Plus: KF3CT Assay for Matrix Metallopeptidase 9 (MMP9) Biomarker Activity (AID 2283074); settings: primary human keratinocytes with fibroblasts; actives raise or lower the signal
Outline: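 MMP-9 quantified by ELISA after 24 h chemical treatment of primary human skin keratinocyte/fibroblast co-cultures; gain or loss fitted against DMSO, with parallel SRB staining (0.1% SRB, 560 nm) for overt cytotoxicity.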

[14] = read-out: urokinase plasminogen activator (uPA), PLAU (gene 5328); experiment: BSK_KF3CT_uPA: BioMAP Diversity Plus: KF3CT Assay for urokinase plasminogen activator (uPA) Biomarker Activity (AID 2283075); settings: primary human keratinocytes with fibroblasts; actives raise or lower the signal
Outline: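 ELISA read-out of uPA 24 h after dosing human skin keratinocytes co-cultured with foreskin fibroblasts. Signal change fitted both ways relative to DMSO; sulforhodamine B on parallel cultures marks overt cytotoxicity.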

[15] = read-out: E-selectin (Homo sapiens) (UniProt P16581); experiment: BSK_LPS_Eselectin: BioMAP Diversity Plus: LPS Assay for Eselectin Biomarker Activity (AID 2283077); settings: primary human HUVEC with PBMC; actives raise or lower the signal
Outline: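 Primary human vascular co-culture (endothelium plus PBMC) was dosed with chemical, then E-selectin quantified by ELISA at 24 h. Endpoint values derive from bidirectional curve fitting relative to DMSO.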

[16] = read-out: Interleukin-8 (IL8), CXCL8 (gene 3576); experiment: BSK_LPS_IL8: BioMAP Diversity Plus: LPS Assay for Interleukin-8 (IL8) Biomarker Activity (AID 2283078); settings: primary human HUVEC with PBMC; actives raise or lower the signal
Outline: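 Readout is IL-8 by ELISA, taken 24 h after compounds were added to LPS-stimulated endothelial/PBMC co-cultures. Both increases and decreases relative to DMSO control were scored through bidirectional fitting.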

[17] = BSK_LPS_SRB: Viability Assessment in the BioMAP Diversity Plus: LPS Assay (AID 2283079); settings: primary human HUVEC with PBMC;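 further: total protein by sulforhodamine B absorbance as a cytotoxicity measure; measured one day after compound addition; fitted in both directions against DMSO so loss or gain of signal counts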
Outline: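 Readout is SRB absorbance at 560 nm (0.1% stain, TCA-fixed parallel cultures) as a total-protein cytotoxicity measure. Cells: primary human umbilical vein endothelium plus peripheral blood mononuclear cells, 24 h after chemical exposure; DMSO served as baseline.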

[18] = read-out: Interleukin-1 alpha (IL1a), IL1A (gene 3552); experiment: BSK_LPS_IL1a: BioMAP Diversity Plus: LPS Assay for Interleukin-1 alpha (IL1a) Biomarker Activity (AID 2283080); settings: primary human HUVEC with PBMC; actives raise or lower the signal
Outline: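 ELISA read-out of IL-1 alpha from a human primary vascular co-culture (endothelium plus PBMC) under LPS, sampled 24 hours post-dosing. Activity was fitted in both directions relative to DMSO controls.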

[19] = read-out: Plasminogen activator inhibitor-1 (PAI1), SERPINE1 (gene 5054); experiment: BSK_hDFCGF_PAI1: BioMAP Diversity Plus: hDFCGF Assay for Plasminogen activator inhibitor-1 (PAI1) Biomarker Activity (AID 2283066); settings: primary human foreskin fibroblasts; actives raise or lower the signal
Outline: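 PAI-1 levels in human dermal foreskin fibroblasts were quantified by ELISA 24 h after dosing, with gain or loss analysed against DMSO. Overt cytotoxicity was checked by sulforhodamine B total-protein staining in parallel cultures.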

CD40, CD40 (gene 958) = experiment: BSK_LPS_CD40: BioMAP Diversity Plus: LPS Assay for CD40 Biomarker Activity (AID 2283076); settings: primary human HUVEC with PBMC; actives raise or lower the signal
Outline: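 Cells were dosed, incubated 24 h, then assayed for CD40 by ELISA. Gain or loss of signal was analysed relative to DMSO controls. The culture paired human umbilical vein endothelium with peripheral blood mononuclear cells.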

Measured: outcome

Chain of E-selectin (Homo sapiens) (P16581 whole entry, looked up): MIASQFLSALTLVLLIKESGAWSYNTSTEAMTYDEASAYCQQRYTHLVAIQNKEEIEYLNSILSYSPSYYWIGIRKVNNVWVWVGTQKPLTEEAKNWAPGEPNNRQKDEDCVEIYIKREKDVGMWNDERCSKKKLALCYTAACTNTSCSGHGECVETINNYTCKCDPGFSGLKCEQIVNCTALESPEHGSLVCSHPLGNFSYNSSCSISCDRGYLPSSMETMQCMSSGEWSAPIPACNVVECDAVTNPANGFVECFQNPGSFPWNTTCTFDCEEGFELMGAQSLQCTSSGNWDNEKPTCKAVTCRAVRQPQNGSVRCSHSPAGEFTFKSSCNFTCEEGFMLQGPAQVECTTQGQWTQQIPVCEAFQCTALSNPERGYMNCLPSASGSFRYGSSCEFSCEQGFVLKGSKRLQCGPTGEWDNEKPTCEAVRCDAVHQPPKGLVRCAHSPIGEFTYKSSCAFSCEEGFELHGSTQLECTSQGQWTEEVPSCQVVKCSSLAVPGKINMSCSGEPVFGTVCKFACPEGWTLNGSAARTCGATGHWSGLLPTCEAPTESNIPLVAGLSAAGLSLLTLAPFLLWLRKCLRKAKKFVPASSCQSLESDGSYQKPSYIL

COc1cc(S(=O)(=O)O)c(C)cc1N=Nc1c(O)ccc2cc(S(=O)(=O)O)ccc12
inactive: [1] | [2] | [3] | [4] | [5] | [6] | [7] | [8] | [9] | [10] | [11] | [12] | [13] | [14] | [15] | [16] | [17] | [18]

CC(CO)OC(C)CO (stereo not given) (tested in a mixture with another compound)
inactive: [1] | [2] | [3] | [4] | [5] | [19] | [6] | [7] | [8] | [9] | [11] | [12] | [13] | [14] | [15] | [16] | [17] | [18]

CC=Cc1ccc(O)c(OC)c1
inactive: [1] | [2] | [3] | [4] | [5] | [6] | [7] | [8] | [9] | [10] | [11] | [12] | [13] | [14] | CD40, CD40 (gene 958) | [15] | [16] | [17] | [18]
